# Test results: the supplement of paper PMC8728848
# The sample as a whole holds a higher share of the strongest signals than the screen did.
# B1: OS9 (Arabidopsis thaliana) (protein)
# chain: MRGSHHHHHHGMASMTGGQQMGRDLYDDDDKSRLQIFPAHLVGTFSRNNREPKYKIEFLPEDSPFHPGDNLESMVMLDKHGNRFLCYLPKEEKATSGWTSSQQNISTVMMETQQLVKLKTPDELLQPLSEKCLFRQEGWWSYEFCHQKYVRQLHVEDENKIVQEFFLGTFDPEATAAFNQTVSDASTDASQRYHSHVYTNGTTCDLTGSPAEVEVRFVCAETRAMVTSITELSTCKYALTVQCPTLCKHPLFQLEKPVSHTIHCNAIPVEEDATRNKEEQAVDESPKMIADS
# What was measured:
# Assay in all cases: glycan array binding signal (z-score within array); higher = stronger binding
# Settings in all cases: glycan notation: IUPAC condensed, linker removed; mutation: R201A
# GalNAc3S(b1-4)GlcNAc = target: GalNAc3S(b1-4)GlcNAc
# Outline: (§1)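 The binding signal is a Z-score computed within each array and averaged over linkers. Arrays of the same protein sequence at different concentrations or buffers were also averaged together. Data originate from 3228 arrays in the Consortium for Functional Glycomics database, kept only where the protein sequence was available.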
# [1] = target: Glc(a1-6)Glc(a1-6)Glc(a1-6)Glc
# Outline: as §1
# Glc(b1-4)Glc = target: Glc(b1-4)Glc
# Outline: as §1
# GlcA(b1-3)GlcNAc = target: GlcA(b1-3)GlcNAc
# Outline: as §1
# [2] = target: GlcNAc(b1-2)Man(a1-3)[GlcNAc(b1-2)Man(a1-6)]Man(b1-4)GlcNAc(b1-4)[Fuc(a1-6)]GlcNAc
# Outline: as §1
# GlcNAc(b1-3)Fuc = target: GlcNAc(b1-3)Fuc
# Outline: as §1
# GlcNAc(b1-3)Gal = target: GlcNAc(b1-3)Gal
# Outline: as §1
# [3] = target: GlcNAc(b1-3)Gal(b1-4)GlcNAc
# Outline: as §1
# [4] = target: GlcNAc(b1-3)Gal(b1-4)GlcNAc(b1-2)Man(a1-3)[GlcNAc(b1-3)Gal(b1-4)GlcNAc(b1-2)Man(a1-6)]Man(b1-4)GlcNAc(b1-4)[Fuc(a1-6)]GlcNAc
# Outline: as §1
# [5] = target: GlcNAc(b1-4)Gal(b1-4)GlcNAc
# Outline: as §1
# GlcNAc(b1-4)GlcNAc = target: GlcNAc(b1-4)GlcNAc
# Outline: as §1
# [6] = target: GlcNAc(b1-4)GlcNAc(b1-4)GlcNAc
# Outline: as §1
# GlcNAc(b1-6)GalNAc = target: GlcNAc(b1-6)GalNAc
# Outline: as §1
# [7] = target: GlcNAc6S(b1-3)Gal(b1-4)GlcNAc
# Outline: as §1
# [8] = target: Kdn(a2-3)Gal(b1-4)[Fuc(a1-3)]GlcNAc
# Outline: as §1
# Man(a1-2)Man(a1-3)Man = target: Man(a1-2)Man(a1-3)Man
# Outline: as §1
# [9] = target: Neu5Ac(a2-3)Gal(b1-3)GalNAc(b1-4)[Neu5Ac(a2-3)]Gal(b1-4)Glc
# Outline: as §1
# [10] = target: Neu5Ac(a2-3)Gal(b1-3)GlcNAc(b1-2)[Neu5Ac(a2-3)Gal(b1-3)GlcNAc(b1-4)]Man(a1-6)[Neu5Ac(a2-3)Gal(b1-3)GlcNAc(b1-2)Man(a1-3)]Man(b1-4)GlcNAc(b1-4)GlcNAc
# Outline: as §1
# [11] = target: Neu5Ac(a2-3)Gal(b1-3)GlcNAc6S
# Outline: as §1
# Neu5Ac(a2-3)Gal(b1-4)Glc = target: Neu5Ac(a2-3)Gal(b1-4)Glc
# Outline: as §1
# [12] = target: Neu5Ac(a2-3)Gal(b1-4)GlcNAc(b1-2)Man(a1-3)[Neu5Ac(a2-6)Gal(b1-4)GlcNAc(b1-2)Man(a1-6)]Man(b1-4)GlcNAc(b1-4)GlcNAc
# Outline: as §1
# [13] = target: Neu5Ac(a2-3)Gal(b1-4)GlcNAc(b1-3)Gal(b1-4)GlcNAc
# Outline: as §1
# [14] = target: Neu5Ac(a2-3)Gal(b1-4)[Fuc(a1-3)]GlcNAc(b1-3)Gal(b1-4)GlcNAc
# Outline: as §1
# [15] = target: Neu5Ac(a2-6)Gal(b1-4)GlcNAc(b1-2)Man(a1-6)Man(b1-4)GlcNAc(b1-4)GlcNAc
# Outline: as §1
# [16] = target: Neu5Ac(a2-6)Gal(b1-4)GlcNAc(b1-3)Gal(b1-4)GlcNAc(b1-3)GalNAc
# Outline: as §1
# [17] = target: Neu5Ac(a2-6)Gal(b1-4)GlcNAc(b1-6)[Gal(b1-3)GlcNAc(b1-3)]Gal(b1-4)Glc
# Outline: as §1
binder,measurement,setting,value
B1,glycan array binding signal (z-score),GalNAc3S(b1-4)GlcNAc,2.29
same,glycan array binding signal (z-score),[1],-1.12
same,glycan array binding signal (z-score),Glc(b1-4)Glc,2.1
same,glycan array binding signal (z-score),GlcA(b1-3)GlcNAc,1.54
same,glycan array binding signal (z-score),[2],0.257
same,glycan array binding signal (z-score),GlcNAc(b1-3)Fuc,0.403
same,glycan array binding signal (z-score),GlcNAc(b1-3)Gal,-0.422
same,glycan array binding signal (z-score),[3],-0.104
same,glycan array binding signal (z-score),[4],2.59
same,glycan array binding signal (z-score),[5],0.805
same,glycan array binding signal (z-score),GlcNAc(b1-4)GlcNAc,8.22
same,glycan array binding signal (z-score),[6],0.6
same,glycan array binding signal (z-score),GlcNAc(b1-6)GalNAc,-0.498
same,glycan array binding signal (z-score),[7],-0.224
same,glycan array binding signal (z-score),[8],0.82
same,glycan array binding signal (z-score),Man(a1-2)Man(a1-3)Man,0.874
same,glycan array binding signal (z-score),[9],-0.662
same,glycan array binding signal (z-score),[10],-1.14
same,glycan array binding signal (z-score),[11],-0.775
same,glycan array binding signal (z-score),Neu5Ac(a2-3)Gal(b1-4)Glc,2.08
same,glycan array binding signal (z-score),[12],-0.425
same,glycan array binding signal (z-score),[13],0.1
same,glycan array binding signal (z-score),[14],1.98
same,glycan array binding signal (z-score),[15],-0.225
same,glycan array binding signal (z-score),[16],0.709
same,glycan array binding signal (z-score),[17],-0.933
